Y pestis TopoI: Y. pestis Topo-I inhibition via cleavage products; Y. pestis Topo-I cleavage product accumulation, plate reader; activity, % at 10 µM; 360,000 tested, 0.064% active; AID 504884; in the data active = activity above about 50%, passing the limit was not always enough; inconclusive = no clear call, values can overlap the other calls
FadD28 FP inh: blocks FadD28 binding to the bisubstrate probe; fluorescence polarization; inhibition, % at 12.5 µM; 360,000 tested, 0.22% active; AID 588549; in the data active = inhibition above about 8.5%, passing the limit was not always enough; inconclusive = no clear call, values can overlap the other calls
TcdB GH inh: inhibitors of Clostridioides difficile toxin B glycohydrolase | TcdB glycohydrolase enzymatic assay, plate reader | inhibition, % at 9.99 µM | 350,000 tested, 0.24% active | P18177; in the data active = inhibition above about 10%
BioA inh-1: BioA (M. tuberculosis) enzyme inhibition; purified M. tuberculosis BioA enzyme, plate reader; inhibition, % at 9.99 µM; 360,000 tested, 0.096% active; AID 602481; in the data active = inhibition above about 40%; inconclusive = no clear call, values can overlap the other calls
BioA inh-2: Mtb BioA enzyme inhibition | max activity, % | 310 tested, under 10 active | shares compounds with BioA inh-1 | purified BioA enzyme, plate reader, dose response;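 note: top concentration of the dilution series was 10 µM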
Target sequence (P9WQ81 whole entry, looked up): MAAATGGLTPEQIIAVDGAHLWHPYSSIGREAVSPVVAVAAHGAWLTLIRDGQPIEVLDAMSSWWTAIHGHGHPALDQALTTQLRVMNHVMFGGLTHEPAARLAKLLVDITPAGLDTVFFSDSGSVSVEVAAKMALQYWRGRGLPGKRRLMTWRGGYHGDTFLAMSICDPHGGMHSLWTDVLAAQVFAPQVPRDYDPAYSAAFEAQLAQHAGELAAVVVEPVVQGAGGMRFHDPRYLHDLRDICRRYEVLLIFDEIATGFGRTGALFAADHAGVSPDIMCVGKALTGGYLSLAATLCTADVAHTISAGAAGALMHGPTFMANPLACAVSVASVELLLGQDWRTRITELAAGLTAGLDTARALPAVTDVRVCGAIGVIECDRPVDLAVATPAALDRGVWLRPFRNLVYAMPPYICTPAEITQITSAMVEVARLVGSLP
HepG2 cytotox: cytotoxicity in HepG2 cells | shares compounds with BioA inh-1 | plate reader | max activity, % | 310 tested, under 10 active | AID 651898
NIH3T3 tox 5: NIH3T3 viability loss | shares compounds with BioA inh-1 | NIH3T3 cytotoxicity, plate reader | activity change, negative = cytotoxicity, % at 26 µM | 310 tested, under 10 active
* marks the source's active call; other numbers are inactive results; [ ] = remark or other dose. Sampled rows, rich in hits. Any-hit rate of the full collection: about 0.47%. Unless noted, the rule behind the calls is not given here.

Results for CC(=O)c1ccc(C(=O)N2CCCC(Nc3ccccc3)C2)s1 (configuration not stated) ?
Y pestis TopoI: 2; FadD28 FP inh: inconclusive; TcdB GH inh: 1; BioA inh-1: 64*; BioA inh-2: -8; HepG2 cytotox: 24; NIH3T3 tox 5: -1

Results for O=C(C[C@@H]1C[C@@H]2c3cc(NC(=O)c4cccnc4)ccc3O[C@@H]2[C@@H](CO)O1)NCc1cccc(F)c1 ?
TcdB GH inh: -1; BioA inh-1: 51*; BioA inh-2: -8; HepG2 cytotox: inactive; NIH3T3 tox 5: 1[23.5 µM]

Results for O=C(C[n+]1cc(-c2ccc(Cl)cc2)n2c1CCC2)N1c2ccccc2Sc2ccccc21 ?
Y pestis TopoI: 2; FadD28 FP inh: -2; BioA inh-1: 61*; BioA inh-2: -6; HepG2 cytotox: -11; NIH3T3 tox 5: 0

How did O=C(CSc1nnc(-c2ccc(F)cc2)o1)Nc1ccc(S(=O)(=O)N2CCCC2)cc1 do in these assays?
Y pestis TopoI: 5; FadD28 FP inh: 0; BioA inh-1: -2

What do the screens show for `Cc1ccc(C(=O)Nc2ncc3c(n2)CC(c2ccco2)CC3=O)cc1` (configuration not stated)?
Y pestis TopoI: 5; FadD28 FP inh: -2

Results for Cc1nc2c(C(=O)N3CCN(c4ccccn4)CC3)cnn2c(C)c1Cc1cccc(Cl)c1 ?
Y pestis TopoI: 19; FadD28 FP inh: -2; BioA inh-1: 40*; BioA inh-2: -6; HepG2 cytotox: 11; NIH3T3 tox 5: 5

What do the screens show for `COC(=O)C1C(=O)C=C(Nc2ccc(F)cc2)CC1c1ccc(OC)cc1` (configuration not stated)?
Y pestis TopoI: 4; FadD28 FP inh: -5; BioA inh-1: 75*; BioA inh-2: -6; HepG2 cytotox: 8; NIH3T3 tox 5: -2

What do the screens show for `Cc1nc2c(C(=O)N3CCC4(CC3)OCCO4)cnn2c(C)c1Cc1cccc(Cl)c1`?
Y pestis TopoI: 15; FadD28 FP inh: -5; TcdB GH inh: 1; BioA inh-1: 17

How did O=C(C1CCOCC1)N1CC[C@@H]2[C@H]1c1cc(Br)ccc1N[C@@H]2CO do in these assays?
TcdB GH inh: 2; BioA inh-1: 74*; BioA inh-2: 2; HepG2 cytotox: inactive; NIH3T3 tox 5: 0

What do the screens show for `Cc1ccc(S(=O)(=O)NNC(=O)Nc2ccc(Cl)c(Cl)c2)cc1`?
Y pestis TopoI: -7; FadD28 FP inh: 1; TcdB GH inh: 1

How did Cc1nc2nc(SCC(=O)NCc3ccco3)nn2c(C)c1Cc1c(F)cccc1Cl do in these assays?
Y pestis TopoI: 21; FadD28 FP inh: -4; BioA inh-1: 48*; BioA inh-2: 3; HepG2 cytotox: 22; NIH3T3 tox 5: -1

Results for O=C(Nc1ccc(NS(=O)(=O)c2ccccc2)cc1)c1cccnc1 ?
Y pestis TopoI: -4; FadD28 FP inh: 4; TcdB GH inh: 1; BioA inh-1: 52*; BioA inh-2: 9; HepG2 cytotox: -9; NIH3T3 tox 5: -3

How did O=C1CCCc2c1cc(C(=O)NCc1ccco1)c(=O)n2-c1ccc(Cl)cc1 do in these assays?
Y pestis TopoI: 4; FadD28 FP inh: 2; BioA inh-1: 50*; BioA inh-2: 3; HepG2 cytotox: 21; NIH3T3 tox 5: 2

How did COc1cc(OC)c(C(=O)Nc2cccnc2)cc1OC do in these assays?
Y pestis TopoI: -4; FadD28 FP inh: -1; TcdB GH inh: 2; BioA inh-1: 85*; BioA inh-2: 4; HepG2 cytotox: -7; NIH3T3 tox 5: -3

What do the screens show for `CC(C)(C)c1cc(C(=O)Nc2cccnc2)cc(C(=O)Nc2cccnc2)c1`?
Y pestis TopoI: 5; FadD28 FP inh: -4; TcdB GH inh: 0; BioA inh-1: 45*; BioA inh-2: 4; HepG2 cytotox: 11; NIH3T3 tox 5: 8

What do the screens show for `O=C(NCCN1C(=O)S/C(=C/c2ccccc2)C1=O)C1CCCN1C(=O)c1cccs1` (configuration not stated)?
Y pestis TopoI: 5; FadD28 FP inh: -2; TcdB GH inh: 1

Results for Nn1c(SCc2nc3ccccc3[nH]2)nnc1-c1cccnc1 ?
Y pestis TopoI: 9; FadD28 FP inh: -6; BioA inh-1: 59*; BioA inh-2: -8; HepG2 cytotox: -6; NIH3T3 tox 5: 1

How did Cc1ccc(-c2cc(O)cc3sc(=O)oc23)cc1C do in these assays?
Y pestis TopoI: -3; FadD28 FP inh: -10; TcdB GH inh: 2

How did COc1ccc(-c2nc3ccc(Cl)cn3c2Cc2ccccc2)cc1OC do in these assays?
FadD28 FP inh: -6; TcdB GH inh: 2; BioA inh-1: 70*; BioA inh-2: -9; HepG2 cytotox: -13; NIH3T3 tox 5: -7

What do the screens show for `Cc1nc2nc(SCC(=O)N3CCOCC3)nn2c(C)c1Cc1ccccc1`?
Y pestis TopoI: 2; FadD28 FP inh: 0; BioA inh-1: 111*; BioA inh-2: -4; HepG2 cytotox: -7; NIH3T3 tox 5: -6

What do the screens show for `O=C(Nc1ccc(N2CCOCC2)c(Cl)c1)c1ccc(-n2cnnc2)cc1`?
Y pestis TopoI: 4; FadD28 FP inh: -5; TcdB GH inh: 0; BioA inh-1: -1

What do the screens show for `O=C(C[C@@H]1C[C@H]2c3cc(NC(=O)c4ccc5c(c4)OCO5)ccc3O[C@H]2[C@@H](CO)O1)NCc1cc(F)ccc1F`?
TcdB GH inh: 0; BioA inh-1: -1

How did O=C(CC(=O)N/N=C/c1c(F)cccc1Cl)NCc1ccccc1 do in these assays?
TcdB GH inh: 2

Results for Cc1cccc(Cc2c(C)nc3nc(SCC(=O)NCc4ccco4)nn3c2C)c1 ?
Y pestis TopoI: 24; FadD28 FP inh: -2; BioA inh-1: 39

How did CCOc1ccc(-n2c(SCC(N)=O)nc3c(c2=O)SCC3)cc1 do in these assays?
Y pestis TopoI: 2; FadD28 FP inh: -2; BioA inh-1: 41*; BioA inh-2: -7; HepG2 cytotox: 9; NIH3T3 tox 5: 7

Results for Cc1cc(C)c(S(=O)(=O)N2CCC(C(=O)NCc3ccc(Cl)cc3Cl)CC2)c(C)c1 ?
Y pestis TopoI: -10; FadD28 FP inh: -2; BioA inh-1: -4

How did Cc1ccc(-n2c3c(cc(C(=O)NCCCN4CCOCC4)c2=O)C(=O)CC(C)(C)C3)cc1 do in these assays?
Y pestis TopoI: 5; FadD28 FP inh: 1; TcdB GH inh: 1; BioA inh-1: 1

What do the screens show for `CC(=O)c1ccc(NC(=O)CN2CCN(c3ccccc3)CC2)cc1`?
Y pestis TopoI: -2; FadD28 FP inh: -3; TcdB GH inh: -1; BioA inh-1: 55*; BioA inh-2: -6; HepG2 cytotox: 9; NIH3T3 tox 5: -3

Results for COc1cc2cnc(-c3cccnc3)cc2cc1OC ?
Y pestis TopoI: -1; FadD28 FP inh: -1; TcdB GH inh: 3; BioA inh-1: 46*; BioA inh-2: -6; HepG2 cytotox: -11; NIH3T3 tox 5: -1

Bioassay records deposited in PubChem by Broad Institute.
